KCNQ2 inh – rat KCNQ2 potassium channel inhibitors, primary screen, cell-based, CHO-K1, FluxOR thallium flux, B-score; 20 min; stronger effect = lower value; B-score at 10 µM; hit rate 1.1% among 310,000;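 active = fluorescence ratio B-score at most minus 3 library SDs, with starting brightness B-score within 2 library SDs, cut at about -5.5 in these data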
KCNQ2 enhance – potentiators of rat KCNQ2 potassium channel | CHO-K1 KCNQ2, FluxOR thallium flux fluorescence; stronger effect = higher value | Potassium voltage-gated channel subfamily KQT member 2 (Rattus norvegicus), O88943 | B-score at 10 µM | AID 2239, 2010 | hit rate 0.54% among 310,000;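 active = fluorescence ratio B-score at least 3 SD of library B-scores, with initial fluorescence B-score within 3 of them, cut at about 5.3 in these data; same plate scores as AID 2156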;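 also: B-score of peak minus minimum over baseline fluorescence ratio after K+ and Tl+ stimulus; positive B-score means potentiation of KCNQ2 with more thallium influx and brighter signal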
Kir21 conf inh – mouse Kir2.1 channel blockers, retest, confirmation, cell-based, FluxOR thallium flux, duplicate | Tl flux remaining, % of negative control (stronger effect = lower value), % at 10 µM | shares compounds with KCNQ2 enhance | AID 2032, 2009 | Kir2.1-expressing cells, FluxOR thallium flux fluorescence; stronger effect = lower value | hit rate 41% among 2,300;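 active = Primary-screen hit whose thallium flux fell at least 3 control SD below untreated wells in both duplicates, with normal baseline fluorescence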
Target sequence (P35561 whole entry, looked up): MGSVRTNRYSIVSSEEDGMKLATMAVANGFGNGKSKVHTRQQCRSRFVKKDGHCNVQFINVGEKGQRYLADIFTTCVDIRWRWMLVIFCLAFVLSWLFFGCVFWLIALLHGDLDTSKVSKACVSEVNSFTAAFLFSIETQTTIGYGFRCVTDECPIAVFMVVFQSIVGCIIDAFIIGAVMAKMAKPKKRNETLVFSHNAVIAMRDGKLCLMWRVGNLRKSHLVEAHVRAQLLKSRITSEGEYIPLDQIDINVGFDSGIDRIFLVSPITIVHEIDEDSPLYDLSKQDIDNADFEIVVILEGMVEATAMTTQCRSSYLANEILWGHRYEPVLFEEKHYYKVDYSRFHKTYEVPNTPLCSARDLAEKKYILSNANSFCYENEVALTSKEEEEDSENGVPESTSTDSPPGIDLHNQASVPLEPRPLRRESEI
HEK293 Tl flux – counter-screen for Kir2.1 inhibitors: effect in parental HEK293 cells | shares compounds with KCNQ2 enhance | FluxOR thallium flux fluorescence; 0% = unstimulated blank wells | FluxOR signal as % of negative control (100 = no effect), % at 10 µM | hit rate 19% among 2,300;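 active = dye signal at least 3 control SD above or below untreated wells in both duplicates, raw fluorescence within 3, either direction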;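 also: percent is based on the flux ratio of peak minus minimum fluorescence over baseline F0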
CHO-K1 ctr – nonspecific thallium flux increase in parental CHO-K1, confirmation, counter-screen for KCNQ2 potentiator project, cell-based, FluxOR thallium flux, duplicate | shares compounds with KCNQ2 enhance | parental CHO-K1 cells, FluxOR thallium flux fluorescence; zero = vehicle mean+3SD, 100% = vehicle-minus-blank window | activity increase over 3SD of controls, % at 10 µM | hit rate 43% among 1,200;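 active = signal rise of at least 3 SD above the untreated control mean, in both duplicate wells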;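 also: counter screen of KCNQ2 potentiator hits so any rise reflects channel-independent effects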
KCNQ1 pot spec – human KCNQ1 channel potentiation off-target, confirmation, selectivity assay for KCNQ2 potentiator project, cell-based, CHO, FluxOR thallium flux; shares compounds with KCNQ2 enhance; hit rate 28% among 1,200; AID 2283, 2010; CHO KCNQ1 stable, FluxOR thallium flux fluorescence; beyond 3SD, as % of vehicle-control signal; activation over 3SD threshold, % at 10 µM;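 active = fluorescence ratio rise of at least 3 SD of vehicle wells above their mean, in both replicate wells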
KCNQ2 pot confirm – rat KCNQ2 channel potentiators, confirmation, cell-based, CHO, FluxOR thallium flux, duplicate | shares compounds with KCNQ2 enhance | CHO-KCNQ2 cells, FluxOR thallium flux fluorescence | potentiation, less the hit threshold, % at 10 µM | hit rate 68% among 1,200;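 active = fluorescence ratio rising 3 SD or more over the vehicle control mean in both replicates, plus primary screen hit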;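 also: peak minus minimum thallium fluorescence divided by baseline after K/Tl stimulus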
Kir21 spec – mouse Kir2.1 channel activation off-target, confirmation, selectivity assay for KCNQ2 potentiator project, cell-based, HEK293, FluxOR thallium flux | shares compounds with KCNQ2 enhance | HEK293 Kir2.1, FluxOR thallium flux fluorescence | activity over 3SD threshold, % at 10 µM | hit rate 2% among 1,200;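 active = fluorescence ratio rise of at least 3 SD above the vehicle-control mean, seen in both replicates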
KCNQ2 W236L MoA – potentiators of retigabine-insensitive KCNQ2 W236L, mechanism study for KCNQ2 potentiator project, cell-based, rat KCNQ2 W236L, CHO, automated patch clamp; hit rate 10% among 940; current increase over 3SD of negative controls (%), stronger effect = higher value, % at 25 µM; shares compounds with KCNQ2 enhance; automated patch clamp current; AID 2558, 2010;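 active = current increase at least 3 SD of the untreated controls above them in both duplicate recordings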
Each line names hits and unclear results; the compound was inactive in the other large screens (follow-up assays come after a bar, where shown). Only some compounds are listed: those with a hit (about 1.6% of all), similar ones and a draw of the others.

COc1cccc(NC(=O)[C@H](CC(C)C)NC(=O)N2CCn3c2nc2ccccc23)c1	none (no result: KCNQ2 enhance)
CCn1c(SCC(=O)N2CCCCC2)nc(O)cc1=O	none
Nc1ccc(NC(=O)c2ccccc2)c2c1C(=O)c1ccccc1C2=O	none (no result: KCNQ2 enhance)
C[C@]12CCC3C(CC[C@H]4CC(O)CC[C@]34C)C1CC/C2=N/NC(=O)c1ccncc1 (some centres undefined)	none (no result: KCNQ2 enhance)
COc1cc(OC)cc(C(=O)OCn2nnc3ccccc3c2=O)c1	none
Cc1ccc2nc(-c3ccc(O)c(O)c3)cn2c1	none (no result: KCNQ2 enhance)
CC(NC(=O)c1ccncc1)C(C)(C)C (centres undefined)	KCNQ2 enhance 16 | Kir21 conf inh inactive | HEK293 Tl flux inactive | CHO-K1 ctr inactive | KCNQ1 pot spec inactive | KCNQ2 pot confirm inactive | Kir21 spec inactive
O=C(Nc1ccnn1C1CCN(C2CCC2)CC1)c1cccc(F)c1	none
CC(CN1CCCCC1)OC(=O)c1ccc2c(c1)OCCO2 (centres undefined)	none (no result: KCNQ2 enhance)
CC(NC(=O)Nc1ccc(Cl)cc1)c1ccc2c(c1)OCO2 (centres undefined)	none (no result: KCNQ2 enhance)
COc1ccc(CN(C(=O)c2ccco2)c2ccccc2)cc1	none
Cc1ccc(C2C3=C(CC(C)(C)CC3=O)N=C3c4ccccc4C(=O)C32)cc1 (centres undefined)	none (no result: KCNQ2 enhance)
CNC[C@@H](Cc1ccccc1)NC[C@@H](CC1CCCCC1)NCCCc1ccccc1	KCNQ2 inh -6.2 | Kir21 conf inh inactive | HEK293 Tl flux inactive
CC(C)(C)OC(=O)NCCc1nnc(SCC(=O)c2ccc(Cl)cc2)o1	none (no result: KCNQ2 enhance)
CC1(C)CCc2cc(-c3ccn(S(=O)(=O)c4ccccc4Cl)n3)ccc2O1	KCNQ2 enhance 18.6 | Kir21 conf inh inactive | HEK293 Tl flux inactive | CHO-K1 ctr 4.6 | KCNQ1 pot spec inactive | KCNQ2 pot confirm 39.2 | Kir21 spec inactive | KCNQ2 W236L MoA 3.0%
O=C(O)CCC(=O)NCCc1cccc(Cl)c1	none (no result: KCNQ2 enhance)
Cc1cc(N2CCOCC2)nc(NCc2ccccc2)n1	none
O=c1c2cccnc2[nH]c(=S)n1CCC1=CCCCC1	KCNQ2 enhance 12 | Kir21 conf inh inactive | HEK293 Tl flux 278% | CHO-K1 ctr 7.6 | KCNQ1 pot spec inactive | KCNQ2 pot confirm 48 | Kir21 spec inactive | KCNQ2 W236L MoA inactive
COc1ccc(CNCCC(c2ccc(F)cc2)c2ccc(OC(C)C)cc2)cc1OC (centres undefined)	none (no result: KCNQ2 enhance) | Kir21 conf inh 44% | HEK293 Tl flux inactive
COc1ccc(NC(=O)NC2CCCc3ccccc32)cc1 (centres undefined)	none (no result: KCNQ2 enhance)
NNC(=O)c1ccc(COc2ccc3ccccc3c2)o1	none
CCOc1ccc(CNC(=O)c2ccc(Sc3ccc(Cl)cc3)c(NC(C)=O)c2)cc1	none (no result: KCNQ2 enhance)
OC(CNCCc1ccc(Cl)cc1)COc1cc(Cl)ccc1Cl (centres undefined)	none (no result: KCNQ2 enhance) | Kir21 conf inh 24% | HEK293 Tl flux 122%
CSc1cccc(NC(=O)CN(c2ccc(C)cc2C)S(C)(=O)=O)c1	none
CN(C)c1ccc(/C=C(\NC(=O)c2ccccc2)C(=O)N/N=C/c2ccc(C(=O)O)cc2)cc1	none (no result: KCNQ2 enhance)
COC(=O)c1cn(C(=O)c2cc(C)cc(C)c2)c2ccccc12	none
O=C(CSc1nnc(-c2cccnc2)n1Cc1ccco1)c1ccc(Br)cc1	none (no result: KCNQ2 enhance) | Kir21 conf inh 68% | HEK293 Tl flux 72%
O=C(NC1CCCC1)C1CCC(=O)N1CCc1ccccc1 (centres undefined)	none (no result: KCNQ2 enhance)
COc1cccc(OC)c1C(=O)Nc1ccc(CN2CCCCC2)cc1	none (no result: KCNQ2 enhance)
CCCCCCCCNC(=O)c1ccc(C)cc1	none
CCOc1ccc(Nc2cc(C)nc3ccc(C)cc23)cc1	none (no result: KCNQ2 enhance)
CCCSC(=S)c1c(C)[nH]n(-c2ccccc2)c1=O	KCNQ2 enhance 9.79 | Kir21 conf inh inactive | HEK293 Tl flux 424.5% | CHO-K1 ctr 22.0 | KCNQ1 pot spec inactive | KCNQ2 pot confirm 54.0 | Kir21 spec 3.8 | KCNQ2 W236L MoA inactive
COc1cccc(CNc2cc(CSc3ccc(Cl)cc3)nc(C)n2)c1	none (no result: KCNQ2 enhance) | Kir21 conf inh 53.5% | HEK293 Tl flux inactive
CN1CCN(c2ccccc2NC(=O)Cc2ccc(Cl)cc2)CC1	none
N#Cc1c(-c2cccs2)nc(SCc2ccc(Cl)cc2)[nH]c1=O	KCNQ2 enhance 6.11 | Kir21 conf inh inactive | HEK293 Tl flux 59.5% | CHO-K1 ctr 4.4 | KCNQ1 pot spec 18.3 | KCNQ2 pot confirm 15.4 | Kir21 spec inactive | KCNQ2 W236L MoA inactive
Cc1ccc(C(C)NC(=S)NC2CCCCC2)cc1C (centres undefined)	KCNQ2 enhance 25 | Kir21 conf inh inactive | HEK293 Tl flux inactive | CHO-K1 ctr inactive | KCNQ1 pot spec 8.7 | KCNQ2 pot confirm 103 | Kir21 spec inactive | KCNQ2 W236L MoA inactive
Cc1ccc2nc(NC(=O)CN3CCOCC3)sc2c1	none (no result: KCNQ2 enhance)
COC(=O)N1CCN(c2ccc(C)c(C)c2)CC1	none
N#CCCN/N=C(\Cc1nc2ccccc2[nH]1)c1ccccc1	none (no result: KCNQ2 enhance)
O=C(O)Cc1cc(I)c(Oc2ccc(O)c(I)c2)c(I)c1	KCNQ2 enhance 9.9 | Kir21 conf inh inactive | HEK293 Tl flux inactive | CHO-K1 ctr 1.9 | KCNQ1 pot spec 19 | KCNQ2 pot confirm 112 | Kir21 spec inactive | KCNQ2 W236L MoA inactive
C/C=C/c1ccc(OCC(O)CNCC(c2ccc(OC)cc2)N(C)C)c(OC)c1 (centres undefined)	none (no result: KCNQ2 enhance)
CCc1nnc(NC(=O)c2nc(S(=O)(=O)Cc3cccc(C)c3)ncc2Cl)s1	KCNQ2 enhance 18 | CHO-K1 ctr 5.0 | KCNQ1 pot spec inactive | KCNQ2 pot confirm 64.5 | Kir21 spec inactive | KCNQ2 W236L MoA 19.5%
COc1ccc(-c2nnn(CCc3nn[nH]n3)n2)cc1	none (no result: KCNQ2 enhance)
CCC[C@H]1COCCS(=O)(=O)N1Cc1ccc(Br)cc1	none | Kir21 conf inh inactive | HEK293 Tl flux 128%
N=c1n(Cc2ccc(Cl)cc2)c2ccccc2n1CC(O)COc1ccccc1 (centres undefined)	none (no result: KCNQ2 enhance)
Cc1nc2scc(-c3ccccc3)c2c(=O)n1N=C1C=CC(=O)C=C1	none (no result: KCNQ2 enhance) | Kir21 conf inh 62.0% | HEK293 Tl flux 51.0%
CCOc1ccccc1/C=C(\C#N)C(=O)NC1CC1	none (no result: KCNQ2 enhance)
O=C(Nc1ccc(Cl)c(Cl)c1)Nc1ccc(Br)cc1F	none (no result: KCNQ2 enhance)
COc1ccc(CNC(C)CCc2ccccc2)cc1 (centres undefined)	none | Kir21 conf inh 40% | HEK293 Tl flux inactive
CN1CCN(CC(O)COc2ccc(Cl)cc2)CC1 (centres undefined)	none
Nc1sc(-c2ccccc2)n[n+]1Cc1cccc2cccnc12	none (no result: KCNQ2 enhance) | Kir21 conf inh inactive | HEK293 Tl flux inactive

From PubChem BioAssay
